This passage reports residual activity results from ChEMBL document CHEMBL2218924, “A broad activity screen in support of a chemogenomic map for kinase signalling research and drug discovery” (Biochem J, 2013).

The target in experiment [1] is T1, Ephrin type-B receptor 1 (Homo sapiens) (UniProt P54762).
T1 sequence (whole entry): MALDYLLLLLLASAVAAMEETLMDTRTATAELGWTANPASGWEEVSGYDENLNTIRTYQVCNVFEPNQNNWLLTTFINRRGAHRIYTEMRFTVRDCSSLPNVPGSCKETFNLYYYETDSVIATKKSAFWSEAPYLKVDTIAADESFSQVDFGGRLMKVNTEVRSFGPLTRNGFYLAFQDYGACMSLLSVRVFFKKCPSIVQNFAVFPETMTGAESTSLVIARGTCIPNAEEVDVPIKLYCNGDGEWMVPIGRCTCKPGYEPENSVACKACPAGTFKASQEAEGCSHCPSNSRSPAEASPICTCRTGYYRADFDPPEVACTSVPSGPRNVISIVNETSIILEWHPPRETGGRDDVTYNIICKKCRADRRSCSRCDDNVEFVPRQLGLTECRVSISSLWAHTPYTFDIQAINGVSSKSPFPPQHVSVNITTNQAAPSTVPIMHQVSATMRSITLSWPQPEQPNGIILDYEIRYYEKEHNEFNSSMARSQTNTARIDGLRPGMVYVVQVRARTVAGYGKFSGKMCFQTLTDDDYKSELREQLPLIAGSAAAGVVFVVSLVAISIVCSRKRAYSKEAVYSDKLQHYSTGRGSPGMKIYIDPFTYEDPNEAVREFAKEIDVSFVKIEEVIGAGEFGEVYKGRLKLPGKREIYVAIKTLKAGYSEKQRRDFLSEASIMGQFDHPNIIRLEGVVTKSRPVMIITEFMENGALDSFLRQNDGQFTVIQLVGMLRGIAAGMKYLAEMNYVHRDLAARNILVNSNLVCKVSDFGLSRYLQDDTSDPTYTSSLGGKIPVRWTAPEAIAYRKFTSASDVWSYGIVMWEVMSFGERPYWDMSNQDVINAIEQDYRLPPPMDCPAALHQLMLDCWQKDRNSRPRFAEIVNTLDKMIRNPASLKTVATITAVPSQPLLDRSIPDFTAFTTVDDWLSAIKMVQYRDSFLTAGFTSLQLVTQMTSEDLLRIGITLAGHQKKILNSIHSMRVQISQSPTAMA
The settings on record: at 10 µM.

Experiment [2] addresses T2, Ephrin type-B receptor 2 (Homo sapiens) (UniProt P29323).
T2 sequence (whole entry): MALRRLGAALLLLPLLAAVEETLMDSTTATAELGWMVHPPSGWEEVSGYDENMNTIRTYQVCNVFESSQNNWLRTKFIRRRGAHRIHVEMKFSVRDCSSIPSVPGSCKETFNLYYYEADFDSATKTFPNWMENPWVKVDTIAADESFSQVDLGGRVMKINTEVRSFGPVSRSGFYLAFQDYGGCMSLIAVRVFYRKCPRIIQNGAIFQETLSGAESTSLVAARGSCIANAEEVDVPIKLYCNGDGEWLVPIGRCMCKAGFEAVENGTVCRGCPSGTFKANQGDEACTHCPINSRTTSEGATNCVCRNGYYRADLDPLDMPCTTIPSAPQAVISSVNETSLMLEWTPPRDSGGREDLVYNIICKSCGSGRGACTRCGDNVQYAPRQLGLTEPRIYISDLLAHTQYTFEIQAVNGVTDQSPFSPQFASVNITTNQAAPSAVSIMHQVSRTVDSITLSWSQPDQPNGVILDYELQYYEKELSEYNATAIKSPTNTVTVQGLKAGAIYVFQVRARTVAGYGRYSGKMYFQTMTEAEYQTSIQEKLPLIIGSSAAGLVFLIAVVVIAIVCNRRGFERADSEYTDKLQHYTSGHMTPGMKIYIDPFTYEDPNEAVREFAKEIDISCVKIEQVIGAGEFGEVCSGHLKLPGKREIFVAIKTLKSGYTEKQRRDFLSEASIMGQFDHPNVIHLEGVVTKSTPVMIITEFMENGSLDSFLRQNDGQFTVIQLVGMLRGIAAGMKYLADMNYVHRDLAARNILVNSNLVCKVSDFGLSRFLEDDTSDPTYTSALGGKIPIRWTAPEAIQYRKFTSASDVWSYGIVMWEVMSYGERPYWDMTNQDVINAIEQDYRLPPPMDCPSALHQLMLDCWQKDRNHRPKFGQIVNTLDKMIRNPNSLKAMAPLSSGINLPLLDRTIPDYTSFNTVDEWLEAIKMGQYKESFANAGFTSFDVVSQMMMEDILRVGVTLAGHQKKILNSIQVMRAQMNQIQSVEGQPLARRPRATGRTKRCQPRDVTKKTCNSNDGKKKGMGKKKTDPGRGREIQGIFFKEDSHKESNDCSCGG
The settings on record: at 1 µM.

Experiment [3] deals with T2, Ephrin type-B receptor 2 (Homo sapiens). The settings on record: at 10 µM.
The target of experiment [4] is T3, Ephrin type-B receptor 3 (Homo sapiens) (UniProt P54753).
T3 sequence (whole entry): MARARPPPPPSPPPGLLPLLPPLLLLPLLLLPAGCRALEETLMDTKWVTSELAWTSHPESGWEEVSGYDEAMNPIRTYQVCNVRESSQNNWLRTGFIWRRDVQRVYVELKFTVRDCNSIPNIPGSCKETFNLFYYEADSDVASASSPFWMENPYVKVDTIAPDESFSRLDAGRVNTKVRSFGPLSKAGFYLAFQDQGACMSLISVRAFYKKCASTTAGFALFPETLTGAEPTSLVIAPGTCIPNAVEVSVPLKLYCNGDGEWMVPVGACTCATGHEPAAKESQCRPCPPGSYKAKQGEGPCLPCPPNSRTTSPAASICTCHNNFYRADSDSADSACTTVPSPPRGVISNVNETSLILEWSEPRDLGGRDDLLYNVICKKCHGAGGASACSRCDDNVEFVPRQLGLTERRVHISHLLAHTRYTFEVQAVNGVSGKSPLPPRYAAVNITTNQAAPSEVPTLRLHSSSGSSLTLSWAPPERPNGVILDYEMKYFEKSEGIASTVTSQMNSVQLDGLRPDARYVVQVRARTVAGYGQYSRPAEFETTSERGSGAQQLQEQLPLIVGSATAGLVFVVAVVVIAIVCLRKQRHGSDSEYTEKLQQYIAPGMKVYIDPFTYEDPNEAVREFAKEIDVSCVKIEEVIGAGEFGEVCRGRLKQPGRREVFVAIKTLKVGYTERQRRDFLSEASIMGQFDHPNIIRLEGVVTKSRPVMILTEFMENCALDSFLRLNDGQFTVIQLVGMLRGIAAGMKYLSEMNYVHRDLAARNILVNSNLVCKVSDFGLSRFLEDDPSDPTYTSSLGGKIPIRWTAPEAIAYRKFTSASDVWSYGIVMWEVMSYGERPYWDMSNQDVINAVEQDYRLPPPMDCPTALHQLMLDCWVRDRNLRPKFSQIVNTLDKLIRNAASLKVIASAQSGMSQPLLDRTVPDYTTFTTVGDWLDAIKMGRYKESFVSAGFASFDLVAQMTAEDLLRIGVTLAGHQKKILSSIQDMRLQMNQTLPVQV
The settings on record: at 1 µM.

The target of experiment [5] is T3, Ephrin type-B receptor 3 (Homo sapiens). The settings on record: at 10 µM.
The target of experiment [6] is T4, Ephrin type-B receptor 4 (Homo sapiens) (UniProt P54760).
T4 sequence (whole entry): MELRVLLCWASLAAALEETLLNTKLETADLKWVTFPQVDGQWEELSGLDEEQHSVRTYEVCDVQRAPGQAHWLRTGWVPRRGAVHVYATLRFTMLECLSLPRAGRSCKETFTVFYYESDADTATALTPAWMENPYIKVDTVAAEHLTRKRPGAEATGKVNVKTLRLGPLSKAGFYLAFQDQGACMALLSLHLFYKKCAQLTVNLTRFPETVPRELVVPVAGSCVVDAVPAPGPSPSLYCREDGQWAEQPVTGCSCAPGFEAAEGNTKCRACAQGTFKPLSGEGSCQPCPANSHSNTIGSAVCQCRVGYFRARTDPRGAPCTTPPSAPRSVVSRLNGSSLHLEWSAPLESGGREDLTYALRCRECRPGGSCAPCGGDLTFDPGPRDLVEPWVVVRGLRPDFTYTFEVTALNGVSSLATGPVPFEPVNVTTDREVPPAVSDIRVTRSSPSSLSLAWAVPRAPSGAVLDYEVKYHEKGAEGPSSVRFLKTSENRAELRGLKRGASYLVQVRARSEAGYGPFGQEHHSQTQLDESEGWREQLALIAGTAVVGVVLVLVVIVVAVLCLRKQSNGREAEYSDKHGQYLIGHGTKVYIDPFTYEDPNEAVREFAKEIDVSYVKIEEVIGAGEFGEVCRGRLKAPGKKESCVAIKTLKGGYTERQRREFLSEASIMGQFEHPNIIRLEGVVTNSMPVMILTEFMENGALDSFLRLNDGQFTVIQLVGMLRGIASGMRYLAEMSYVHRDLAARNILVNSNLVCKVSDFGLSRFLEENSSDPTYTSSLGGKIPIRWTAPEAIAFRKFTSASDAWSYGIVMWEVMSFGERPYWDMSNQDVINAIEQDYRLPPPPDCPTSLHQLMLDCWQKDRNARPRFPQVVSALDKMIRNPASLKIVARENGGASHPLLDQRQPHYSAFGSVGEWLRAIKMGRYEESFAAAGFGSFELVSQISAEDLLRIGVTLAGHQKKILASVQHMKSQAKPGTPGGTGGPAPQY
The settings on record: at 1 µM.

In experiment [7] the target is T4, Ephrin type-B receptor 4 (Homo sapiens). The settings on record: at 10 µM.
Experiment [8] deals with Receptor tyrosine-protein kinase erbB-4 (Homo sapiens) (UniProt Q15303). The settings on record: at 1 µM.
Experiment [9] shares this target. The settings on record: at 10 µM.
Experiment [10] addresses Focal adhesion kinase 1 (Homo sapiens) (UniProt Q05397). The settings on record: at 1 µM.

Molecules are shown by their SMILES.

Receptor tyrosine-protein kinase erbB-4 (Homo sapiens), sequence (Q15303 whole entry): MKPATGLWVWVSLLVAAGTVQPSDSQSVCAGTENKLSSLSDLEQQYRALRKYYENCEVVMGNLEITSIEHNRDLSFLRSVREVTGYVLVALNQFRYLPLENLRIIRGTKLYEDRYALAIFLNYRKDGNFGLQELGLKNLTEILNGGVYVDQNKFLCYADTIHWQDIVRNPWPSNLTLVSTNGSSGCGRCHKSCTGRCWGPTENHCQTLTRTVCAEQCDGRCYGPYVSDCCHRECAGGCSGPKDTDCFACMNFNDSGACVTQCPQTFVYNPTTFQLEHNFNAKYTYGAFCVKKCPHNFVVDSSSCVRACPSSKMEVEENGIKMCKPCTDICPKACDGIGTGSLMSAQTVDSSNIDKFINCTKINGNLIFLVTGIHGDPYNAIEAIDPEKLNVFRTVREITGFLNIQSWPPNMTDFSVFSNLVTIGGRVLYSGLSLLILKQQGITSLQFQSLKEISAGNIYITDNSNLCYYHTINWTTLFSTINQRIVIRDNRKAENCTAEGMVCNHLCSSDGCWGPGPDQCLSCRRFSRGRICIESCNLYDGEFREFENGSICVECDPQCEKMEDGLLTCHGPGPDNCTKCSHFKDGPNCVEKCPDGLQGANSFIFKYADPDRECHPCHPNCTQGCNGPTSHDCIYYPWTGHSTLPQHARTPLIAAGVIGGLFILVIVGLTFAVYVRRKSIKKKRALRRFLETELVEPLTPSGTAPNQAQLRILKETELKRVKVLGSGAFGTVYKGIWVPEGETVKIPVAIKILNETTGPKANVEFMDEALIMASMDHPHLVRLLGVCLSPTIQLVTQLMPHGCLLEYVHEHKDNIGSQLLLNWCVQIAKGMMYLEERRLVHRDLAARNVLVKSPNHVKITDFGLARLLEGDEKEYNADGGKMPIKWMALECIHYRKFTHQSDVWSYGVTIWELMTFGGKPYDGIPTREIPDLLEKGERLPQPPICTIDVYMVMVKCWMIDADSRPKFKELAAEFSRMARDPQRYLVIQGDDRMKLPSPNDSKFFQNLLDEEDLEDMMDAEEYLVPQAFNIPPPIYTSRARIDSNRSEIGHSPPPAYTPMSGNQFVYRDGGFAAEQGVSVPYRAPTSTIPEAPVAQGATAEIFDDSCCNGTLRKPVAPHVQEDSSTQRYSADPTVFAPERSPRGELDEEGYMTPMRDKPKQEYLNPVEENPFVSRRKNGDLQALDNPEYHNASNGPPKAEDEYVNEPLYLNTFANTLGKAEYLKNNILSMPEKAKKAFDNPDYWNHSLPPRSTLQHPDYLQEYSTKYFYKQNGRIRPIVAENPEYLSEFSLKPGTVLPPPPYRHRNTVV
Focal adhesion kinase 1 (Homo sapiens), sequence (Q05397 2-1052 limits assumed): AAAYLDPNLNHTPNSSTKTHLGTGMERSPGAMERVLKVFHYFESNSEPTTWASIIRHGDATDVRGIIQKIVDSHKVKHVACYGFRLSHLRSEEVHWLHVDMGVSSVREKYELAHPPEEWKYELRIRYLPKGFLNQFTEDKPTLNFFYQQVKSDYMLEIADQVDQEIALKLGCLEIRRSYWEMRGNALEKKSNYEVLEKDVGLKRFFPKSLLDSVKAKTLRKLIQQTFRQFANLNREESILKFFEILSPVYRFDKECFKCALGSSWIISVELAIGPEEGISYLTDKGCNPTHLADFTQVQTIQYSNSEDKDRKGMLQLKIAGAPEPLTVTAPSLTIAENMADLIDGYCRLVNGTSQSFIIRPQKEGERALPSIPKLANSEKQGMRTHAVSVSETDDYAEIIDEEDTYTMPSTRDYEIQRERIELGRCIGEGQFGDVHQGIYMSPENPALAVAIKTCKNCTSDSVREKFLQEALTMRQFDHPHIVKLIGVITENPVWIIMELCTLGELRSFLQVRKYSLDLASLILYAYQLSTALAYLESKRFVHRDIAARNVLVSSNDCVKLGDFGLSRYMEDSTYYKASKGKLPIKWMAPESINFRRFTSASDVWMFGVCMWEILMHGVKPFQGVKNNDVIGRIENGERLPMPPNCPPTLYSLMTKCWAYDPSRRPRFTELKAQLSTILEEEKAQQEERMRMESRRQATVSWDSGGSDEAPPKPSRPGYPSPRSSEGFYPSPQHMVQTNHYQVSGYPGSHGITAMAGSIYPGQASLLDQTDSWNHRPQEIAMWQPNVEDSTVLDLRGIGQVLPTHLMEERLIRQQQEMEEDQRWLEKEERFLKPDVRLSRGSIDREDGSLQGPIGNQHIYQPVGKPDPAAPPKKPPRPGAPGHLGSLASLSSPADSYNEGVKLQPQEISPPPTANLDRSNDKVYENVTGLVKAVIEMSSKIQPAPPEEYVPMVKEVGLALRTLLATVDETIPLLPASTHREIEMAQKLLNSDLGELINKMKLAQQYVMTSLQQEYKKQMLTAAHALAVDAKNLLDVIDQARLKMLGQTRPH

As a reminder, the residual activity is the signal under treatment as a percentage of the control signal. On to `CCOc1cc2ncnc(Nc3cccc(Br)c3)c2cc1OCC`, for which the residual activity in experiment [1] is 5%; in [2], 46%; in experiment [3] it was 0%; in experiment [4], 108% (inactive); in experiment [5], 126%; in [6] it was 19%. Further, the residual activity in experiment [7] is -1%; in experiment [8], 10%; in experiment [9], -4%; in experiment [10] it was 139%.
